A549 tox: kills or reduces viability of A549 cells in Nrf2 counter-screen; A549 ARE-Fluc cells, CellTiter-Fluor viability, 18-24 h; Potency, µM (doses to about 46 µM), actives largely listed as inhibitors; actives 0.16% (n = 390,000); AID 504648
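A549 ARE-Fluc cells in 5% FBS OPTI-MEM, 5000 cells/well, rested 2 h then exposed to compounds in concentration-response for 18-24 h at 37 °C. Viability by CellTiter-Fluor fluorescence (Ex 405/Em 525) after 30 min; luciferase luminescence (BugLite, 15 min, RT) read afterwards.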
Nrf2 ARE act: activators of Nrf2 (ARE) signaling; AREc32 ARE-luciferase reporter (MCF7-derived line), luminescence, 24 h; Potency, µM (doses to about 46.1 µM), most hits filed as activators; AID 624171; actives 0.31% (n = 410,000); note: nearly all actives have a fitted effect of over 65% in size
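AREc32_Fluc, 1000 cells/well, OPTI-MEM + 5% FBS, o/n 37 deg C 5% CO2; 23 nL cpd by pin tool, 24 hr; Steady-Glo 30 min RT, luminescence.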
Nrf2 inh: blocks Nrf2 signaling; A549 ARE-Fluc reporter, luciferase luminescence, 18-24 h; Potency, µM (titrated, usually from 46 µM), actives largely listed as inhibitors; actives 2.1% (n = 360,000); note: nearly all actives have a fitted effect of over 60% in size
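In this cell-based qHTS, ARE-driven firefly luciferase in A549 cells reports Nrf2 activity; the luminescent signal after BugLite lysis is the measured value, with a prior CellTiter-Fluor read for cell health.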
ELG1 DNA repair: blocks ELG1-dependent DNA repair in HEK293T cells | HEK293T ELG1-luciferase reporter, luminescence, 16 h; DNA damage induced by 5-fluorouridine | Potency, µM (top dose mostly 46.1 µM), hits mostly inhibitors | actives 2.3% (n = 330,000); note: nearly all actives have a fitted effect of over 55% in size
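DMSO vehicle served as the neutral condition. Each well held 2,000 cells given 5-fluorouridine plus compound; after 16 hr at 37 °C/5% CO2, ONE-Glo was added and luciferase measured 30 min later.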
Each line names hits and unclear results; the compound was inactive in the other large screens. Only some compounds are listed: those with a hit (about 3.7% of all), similar ones and a draw of the others. Calls come from the whole dose curve; as a rule, active = well fitted curve in the direction sought with a large enough effect; inconclusive = small, poorly fitted or top-dose-only effect, or another doubt; inactive = no such curve, though single readings can be large; an effect the other way counts as inactive or inconclusive.

O=C(CCN1CCC(c2ccccc2)C1)c1ccc2c(c1)OCCO2 (stereo not given)	Nrf2 ARE act 8.9µM
Cc1ccc(NC(=O)c2ccc(N/N=C/c3cccc(O)c3)c([N+](=O)[O-])c2)cc1	A549 tox inconclusive, Nrf2 inh 18µM
CCCCn1c(NC(=O)CC)c(C#N)c2nc3ccccc3nc21	none
COc1ccc(C(=O)c2sc(NC(C)C)nc2N)cc1OC	A549 tox inconclusive, ELG1 DNA repair inconclusive (no result: Nrf2 inh)
CCN(CC)C(=O)CSc1nc2ccccc2c(=O)n1CCC(=O)NCc1ccc(F)cc1	ELG1 DNA repair 11.6µM
O=C(CSc1ccccn1)N/N=C/c1cc([N+](=O)[O-])ccc1O	ELG1 DNA repair 16.4µM
Cc1cc(Nc2ccccc2)nc(NCc2ccccc2)n1	ELG1 DNA repair 4.6µM
O=C(c1ccccc1)c1ccc2nc(-c3ccco3)c(-c3ccco3)nc2c1	A549 tox inconclusive, Nrf2 ARE act inconclusive, ELG1 DNA repair inconclusive
O=C(/C=C/c1c(F)cccc1Cl)Nc1ncccn1	Nrf2 ARE act 7.9µM, Nrf2 inh inconclusive, ELG1 DNA repair inconclusive
CCOc1ccc(NC(=O)c2ccc3c(=O)n(-c4ccc(OC)cc4OC)c(=S)[nH]c3c2)cc1	ELG1 DNA repair 8.2µM (no result: A549 tox, Nrf2 ARE act, Nrf2 inh)
Cc1cccc(NC(=O)C2CCN(S(=O)(=O)c3ccc4ccccc4c3)CC2)n1	Nrf2 inh 16.4µM
Cc1ccc(Cc2nnc3n(-c4ccccc4)nc(C(=O)c4ccccc4)n3c2=O)cc1	Nrf2 inh inconclusive, ELG1 DNA repair 21µM
COc1ccc(Nc2ccc(S(=O)(=O)N3CCCCC3)cc2[N+](=O)[O-])cc1	A549 tox inconclusive, Nrf2 inh 7.3µM
O=C(C=Cc1ccco1)c1ccc2ccccc2c1	Nrf2 ARE act 7.94µM, Nrf2 inh inconclusive (no result: ELG1 DNA repair)
CCOC(=O)c1ccc(NC(=O)CSc2nc3cccnc3n2C)cc1	Nrf2 inh 20.6µM, ELG1 DNA repair inconclusive
COc1ccc(C)cc1NC(=O)NCc1cccn1Cc1ccccc1	none (no result: ELG1 DNA repair)
O=C(NCCc1ccccc1)c1ccc(Cl)c(S(=O)(=O)N2CCCC2)c1	Nrf2 inh inconclusive
CC1CCCN(C(=O)c2ccc3c(=O)n(Cc4ccc5c(c4)OCO5)c(=S)[nH]c3c2)C1 (stereo not given)	Nrf2 inh 25.9µM, ELG1 DNA repair inconclusive
O=C(Nc1ccc(S(=O)(=O)NC2=NCCCCC2)cc1)c1cc(F)c(F)cc1Cl	none
O=c1cc(C(F)(F)F)[nH]c2ccc(C(F)(F)F)cc12	A549 tox inconclusive, Nrf2 inh 20.6µM, ELG1 DNA repair inconclusive
O=C(NNS(=O)(=O)c1ccccc1[N+](=O)[O-])c1cc2ccccc2cc1O	none
COc1ccc(OC)c(C(=O)COC(=O)c2c(OC)cccc2OC)c1	ELG1 DNA repair inconclusive
N#CCCN(CCC#N)S(=O)(=O)c1ccc(C(=O)Nc2nnc(C3=COCCO3)o2)cc1	none
Cc1ccc(N(Cc2cc3ccccc3[nH]c2=O)C(=O)c2cccs2)cc1C	Nrf2 inh inconclusive, ELG1 DNA repair 23.1µM
CCCn1c(=O)c2c(nc3n2CCCN3CCc2ccccc2)n(C)c1=O	ELG1 DNA repair inconclusive
COc1ccc(-c2c(-c3ccc4c(c3)OCO4)c3ccccc3n2C)cc1	A549 tox inconclusive (no result: ELG1 DNA repair)
Clc1ccc(-c2ccc(/C=N/Nc3cc(N4CCOCC4)nc(N4CCOCC4)n3)o2)cc1	ELG1 DNA repair 5.8µM
CCCN(CCC)S(=O)(=O)c1ccc(C(=O)Nc2nnc(-c3cc(OC)cc(OC)c3)o2)cc1	Nrf2 inh inconclusive, ELG1 DNA repair 1.46µM
CCNC(=O)C1(C)CCN(C(=O)c2cc(F)ccc2C)C1 (stereo not given)	none (no result: A549 tox, Nrf2 inh, ELG1 DNA repair)
O=C(Nc1sc2c(c1C(=O)NCC1CCCO1)CCC2)c1cc(=O)c2ccccc2o1 (stereo not given)	none (no result: ELG1 DNA repair)
CCn1cnc2c(Nc3ccc(CCC(=O)N=C(N)N)cc3)nc(C#N)nc21	none (no result: Nrf2 ARE act, ELG1 DNA repair)
CC(=O)OCC(=O)C1(O)CCC2C3CC(F)C4=CC(=O)CCC4(C)C3C(=O)CC21C (stereo not given)	none (no result: ELG1 DNA repair)
Cc1ccc(/C(N)=N/OC(=O)c2cccs2)cc1	Nrf2 ARE act inconclusive, Nrf2 inh inconclusive, ELG1 DNA repair inconclusive
Cc1[nH]n(-c2ccccc2)c(=O)c1-c1ccccc1	none
CCCn1nc(NC(=O)c2cccs2)c2cc3ccc(C)cc3nc21	A549 tox inconclusive, Nrf2 inh inconclusive
CCOC(=O)N1CCC(n2c(SCC(=O)NCc3ccccc3)nc3ccccc3c2=O)CC1	ELG1 DNA repair inconclusive
CCCCC(=O)NC(c1ccccc1Cl)c1ccc2cccnc2c1O (stereo not given)	Nrf2 inh inconclusive, ELG1 DNA repair 3.3µM

Screens as filed in PubChem.
